Experimental data published in ChEMBL document CHEMBL2218924, “A broad activity screen in support of a chemogenomic map for kinase signalling research and drug discovery” (Biochem J, 2013).

Experiments:
[1] = target: Serine/threonine-protein kinase PLK2 (Homo sapiens) (UniProt Q9NYY3); conditions: at 1 µM
[2] = target: Serine/threonine-protein kinase PLK2 (Homo sapiens) (UniProt Q9NYY3); conditions: at 10 µM
[3] = target: Tyrosine-protein kinase SYK (Homo sapiens) (UniProt P43405); conditions: at 10 µM
[4] = target: T1, Mitogen-activated protein kinase kinase kinase 7 (Homo sapiens) (UniProt O43318); conditions: at 1 µM
T1 sequence (whole entry): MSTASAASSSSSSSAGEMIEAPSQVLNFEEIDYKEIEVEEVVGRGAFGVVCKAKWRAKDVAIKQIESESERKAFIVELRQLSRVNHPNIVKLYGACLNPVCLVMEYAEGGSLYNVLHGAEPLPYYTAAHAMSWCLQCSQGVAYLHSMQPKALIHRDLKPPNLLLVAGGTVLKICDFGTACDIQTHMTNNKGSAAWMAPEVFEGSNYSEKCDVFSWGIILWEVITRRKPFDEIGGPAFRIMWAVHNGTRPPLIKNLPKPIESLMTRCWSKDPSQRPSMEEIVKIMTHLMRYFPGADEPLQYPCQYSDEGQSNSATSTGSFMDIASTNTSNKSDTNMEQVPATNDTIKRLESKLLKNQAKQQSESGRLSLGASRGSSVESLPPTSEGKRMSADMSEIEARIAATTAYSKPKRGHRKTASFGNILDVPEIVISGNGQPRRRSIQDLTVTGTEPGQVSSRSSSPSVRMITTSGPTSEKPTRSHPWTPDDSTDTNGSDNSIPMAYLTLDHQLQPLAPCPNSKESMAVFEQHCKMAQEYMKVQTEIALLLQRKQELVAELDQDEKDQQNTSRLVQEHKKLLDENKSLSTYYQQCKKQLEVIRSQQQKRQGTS

[5] = target: T1, Mitogen-activated protein kinase kinase kinase 7 (Homo sapiens); conditions: at 10 µM
[6] = target: T2, Serine/threonine-protein kinase TAO3 (Homo sapiens) (UniProt Q9H2K8); conditions: at 10 µM
T2 sequence (whole entry): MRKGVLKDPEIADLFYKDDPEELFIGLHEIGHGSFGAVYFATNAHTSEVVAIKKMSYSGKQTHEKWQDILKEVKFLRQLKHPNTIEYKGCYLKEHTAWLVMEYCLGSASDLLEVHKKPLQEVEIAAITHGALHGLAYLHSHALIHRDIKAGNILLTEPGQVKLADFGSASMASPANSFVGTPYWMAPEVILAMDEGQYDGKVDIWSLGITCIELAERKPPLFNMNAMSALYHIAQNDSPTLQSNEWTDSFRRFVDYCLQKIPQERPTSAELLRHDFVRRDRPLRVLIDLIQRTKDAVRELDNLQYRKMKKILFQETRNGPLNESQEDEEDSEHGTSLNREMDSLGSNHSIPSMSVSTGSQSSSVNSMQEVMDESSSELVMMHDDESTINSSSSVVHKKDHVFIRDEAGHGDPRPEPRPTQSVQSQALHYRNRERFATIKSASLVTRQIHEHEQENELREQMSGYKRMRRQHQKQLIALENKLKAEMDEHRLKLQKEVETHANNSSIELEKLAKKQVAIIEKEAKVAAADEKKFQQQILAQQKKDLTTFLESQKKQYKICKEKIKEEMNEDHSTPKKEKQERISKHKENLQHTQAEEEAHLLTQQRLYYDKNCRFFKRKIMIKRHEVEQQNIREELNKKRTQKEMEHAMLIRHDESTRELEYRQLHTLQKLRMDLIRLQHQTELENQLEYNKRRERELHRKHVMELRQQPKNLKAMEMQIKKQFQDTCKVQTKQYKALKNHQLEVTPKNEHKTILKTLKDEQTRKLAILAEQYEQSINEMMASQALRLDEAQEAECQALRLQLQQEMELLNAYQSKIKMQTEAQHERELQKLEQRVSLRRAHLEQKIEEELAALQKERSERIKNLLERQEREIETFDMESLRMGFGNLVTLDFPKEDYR

[7] = target: T3, Serine/threonine-protein kinase TBK1 (Homo sapiens) (UniProt Q9UHD2); conditions: at 1 µM
T3 sequence (whole entry): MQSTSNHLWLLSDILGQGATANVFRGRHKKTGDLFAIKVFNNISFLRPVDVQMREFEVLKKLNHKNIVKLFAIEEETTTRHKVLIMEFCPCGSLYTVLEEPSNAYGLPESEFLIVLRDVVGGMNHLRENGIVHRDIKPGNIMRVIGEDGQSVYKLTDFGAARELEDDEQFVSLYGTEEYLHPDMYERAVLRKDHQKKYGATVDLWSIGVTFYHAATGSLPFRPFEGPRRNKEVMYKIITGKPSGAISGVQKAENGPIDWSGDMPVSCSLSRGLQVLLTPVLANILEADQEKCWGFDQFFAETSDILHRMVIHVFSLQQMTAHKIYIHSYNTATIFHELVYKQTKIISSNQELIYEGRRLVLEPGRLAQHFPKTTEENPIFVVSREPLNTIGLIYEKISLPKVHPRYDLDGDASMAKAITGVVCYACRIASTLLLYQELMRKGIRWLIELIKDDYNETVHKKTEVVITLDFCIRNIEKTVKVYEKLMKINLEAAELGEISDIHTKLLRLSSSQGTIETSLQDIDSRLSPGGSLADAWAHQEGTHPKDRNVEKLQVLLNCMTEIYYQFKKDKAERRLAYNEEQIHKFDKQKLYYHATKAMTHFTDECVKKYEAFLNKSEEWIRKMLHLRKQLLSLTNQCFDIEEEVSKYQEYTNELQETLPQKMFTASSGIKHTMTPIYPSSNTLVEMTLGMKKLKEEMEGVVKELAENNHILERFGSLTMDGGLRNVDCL

[8] = target: T3, Serine/threonine-protein kinase TBK1 (Homo sapiens); conditions: at 10 µM
[9] = target: T4, TGF-beta receptor type-1 (Homo sapiens) (UniProt P36897); conditions: at 1 µM
T4 sequence (whole entry): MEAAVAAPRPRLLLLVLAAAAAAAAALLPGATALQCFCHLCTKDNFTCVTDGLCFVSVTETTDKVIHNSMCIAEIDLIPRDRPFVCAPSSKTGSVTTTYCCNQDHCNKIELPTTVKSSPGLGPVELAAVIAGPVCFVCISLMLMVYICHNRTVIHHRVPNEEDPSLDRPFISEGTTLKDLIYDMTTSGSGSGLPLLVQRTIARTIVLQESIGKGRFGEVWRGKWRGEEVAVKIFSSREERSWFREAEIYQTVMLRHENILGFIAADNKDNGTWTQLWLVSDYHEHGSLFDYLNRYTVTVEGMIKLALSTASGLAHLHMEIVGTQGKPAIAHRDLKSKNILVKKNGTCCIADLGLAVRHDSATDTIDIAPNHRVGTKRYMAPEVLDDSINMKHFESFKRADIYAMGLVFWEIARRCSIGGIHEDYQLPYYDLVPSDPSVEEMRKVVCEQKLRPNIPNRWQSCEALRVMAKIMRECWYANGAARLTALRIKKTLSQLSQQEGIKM

[10] = target: T4, TGF-beta receptor type-1 (Homo sapiens); conditions: at 10 µM
[11] = target: Serine/threonine-protein kinase 33 (Homo sapiens) (UniProt Q9BYT3); conditions: at 1 µM
[12] = target: Serine/threonine-protein kinase 33 (Homo sapiens) (UniProt Q9BYT3); conditions: at 10 µM
[13] = target: Tyrosine-protein kinase SYK (Homo sapiens) (UniProt P43405); conditions: at 1 µM
[14] = target: Insulin-like growth factor 1 receptor (Homo sapiens) (UniProt P08069); conditions: at 1 µM
[15] = target: Insulin-like growth factor 1 receptor (Homo sapiens) (UniProt P08069); conditions: at 10 µM
[16] = target: T5, Serine/threonine-protein kinase TAO1 (Homo sapiens) (UniProt Q7L7X3); conditions: at 1 µM
T5 sequence (whole entry): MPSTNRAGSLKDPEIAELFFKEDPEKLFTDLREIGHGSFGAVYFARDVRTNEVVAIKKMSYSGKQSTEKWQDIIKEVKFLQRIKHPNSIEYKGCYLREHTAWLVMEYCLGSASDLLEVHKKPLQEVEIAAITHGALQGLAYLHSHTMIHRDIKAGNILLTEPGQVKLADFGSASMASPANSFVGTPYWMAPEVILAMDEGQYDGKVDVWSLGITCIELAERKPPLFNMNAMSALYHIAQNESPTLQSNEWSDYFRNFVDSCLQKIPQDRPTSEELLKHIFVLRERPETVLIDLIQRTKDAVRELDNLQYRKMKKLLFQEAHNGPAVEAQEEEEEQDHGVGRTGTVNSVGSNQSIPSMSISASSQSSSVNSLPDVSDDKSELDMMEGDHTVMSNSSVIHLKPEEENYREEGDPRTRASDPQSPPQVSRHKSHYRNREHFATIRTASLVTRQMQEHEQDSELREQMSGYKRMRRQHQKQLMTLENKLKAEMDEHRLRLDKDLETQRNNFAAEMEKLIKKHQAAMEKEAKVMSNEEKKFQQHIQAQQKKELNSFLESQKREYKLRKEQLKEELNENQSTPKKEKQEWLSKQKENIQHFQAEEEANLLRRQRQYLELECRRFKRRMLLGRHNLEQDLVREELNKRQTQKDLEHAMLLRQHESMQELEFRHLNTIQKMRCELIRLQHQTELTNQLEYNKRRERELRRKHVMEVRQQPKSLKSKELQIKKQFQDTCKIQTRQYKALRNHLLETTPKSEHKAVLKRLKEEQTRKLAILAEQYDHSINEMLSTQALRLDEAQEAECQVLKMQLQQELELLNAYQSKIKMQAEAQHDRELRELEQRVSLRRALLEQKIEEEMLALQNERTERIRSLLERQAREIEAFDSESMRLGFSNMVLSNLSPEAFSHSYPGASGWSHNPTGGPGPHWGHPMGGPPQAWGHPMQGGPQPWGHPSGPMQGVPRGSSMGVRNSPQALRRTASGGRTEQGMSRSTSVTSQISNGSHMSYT

[17] = target: T5, Serine/threonine-protein kinase TAO1 (Homo sapiens); conditions: at 10 µM
[18] = target: T6, Serine/threonine-protein kinase TAO2 (Homo sapiens) (UniProt Q9UL54); conditions: at 1 µM
T6 sequence (whole entry): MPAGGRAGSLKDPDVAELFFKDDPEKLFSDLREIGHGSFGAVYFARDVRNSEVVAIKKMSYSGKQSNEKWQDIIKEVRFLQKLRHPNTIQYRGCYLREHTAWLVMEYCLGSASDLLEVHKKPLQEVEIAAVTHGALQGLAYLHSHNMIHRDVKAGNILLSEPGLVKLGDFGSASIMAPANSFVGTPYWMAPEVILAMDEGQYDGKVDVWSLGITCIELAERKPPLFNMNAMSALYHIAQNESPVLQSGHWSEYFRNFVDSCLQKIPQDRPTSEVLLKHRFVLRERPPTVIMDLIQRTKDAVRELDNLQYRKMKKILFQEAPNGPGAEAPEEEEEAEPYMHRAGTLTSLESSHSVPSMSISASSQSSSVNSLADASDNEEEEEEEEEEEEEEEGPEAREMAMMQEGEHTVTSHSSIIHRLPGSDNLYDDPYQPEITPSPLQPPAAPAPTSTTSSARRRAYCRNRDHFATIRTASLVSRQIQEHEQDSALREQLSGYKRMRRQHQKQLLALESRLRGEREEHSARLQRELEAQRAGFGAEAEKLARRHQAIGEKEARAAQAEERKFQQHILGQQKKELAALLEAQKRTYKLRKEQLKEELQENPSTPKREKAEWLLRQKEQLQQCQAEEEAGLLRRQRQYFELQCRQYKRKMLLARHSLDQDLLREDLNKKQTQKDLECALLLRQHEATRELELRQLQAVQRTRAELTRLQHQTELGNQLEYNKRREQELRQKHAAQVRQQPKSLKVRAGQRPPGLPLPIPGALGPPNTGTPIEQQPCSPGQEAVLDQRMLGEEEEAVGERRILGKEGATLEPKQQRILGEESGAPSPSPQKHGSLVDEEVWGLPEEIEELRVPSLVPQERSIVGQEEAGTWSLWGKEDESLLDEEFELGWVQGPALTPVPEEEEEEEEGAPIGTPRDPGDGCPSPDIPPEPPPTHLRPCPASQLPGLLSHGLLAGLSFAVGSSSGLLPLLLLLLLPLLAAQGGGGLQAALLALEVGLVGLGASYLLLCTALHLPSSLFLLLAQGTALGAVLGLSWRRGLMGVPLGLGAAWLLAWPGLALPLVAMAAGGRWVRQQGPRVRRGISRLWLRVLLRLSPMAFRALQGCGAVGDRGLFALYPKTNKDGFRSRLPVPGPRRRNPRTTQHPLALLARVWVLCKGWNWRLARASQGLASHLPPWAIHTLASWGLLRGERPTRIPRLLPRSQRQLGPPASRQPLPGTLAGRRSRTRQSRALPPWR

[19] = target: T6, Serine/threonine-protein kinase TAO2 (Homo sapiens); conditions: at 10 µM
[20] = target: T2, Serine/threonine-protein kinase TAO3 (Homo sapiens); conditions: at 1 µM

Sequence of Serine/threonine-protein kinase 33 (Homo sapiens) (Q9BYT3 whole entry, looked up): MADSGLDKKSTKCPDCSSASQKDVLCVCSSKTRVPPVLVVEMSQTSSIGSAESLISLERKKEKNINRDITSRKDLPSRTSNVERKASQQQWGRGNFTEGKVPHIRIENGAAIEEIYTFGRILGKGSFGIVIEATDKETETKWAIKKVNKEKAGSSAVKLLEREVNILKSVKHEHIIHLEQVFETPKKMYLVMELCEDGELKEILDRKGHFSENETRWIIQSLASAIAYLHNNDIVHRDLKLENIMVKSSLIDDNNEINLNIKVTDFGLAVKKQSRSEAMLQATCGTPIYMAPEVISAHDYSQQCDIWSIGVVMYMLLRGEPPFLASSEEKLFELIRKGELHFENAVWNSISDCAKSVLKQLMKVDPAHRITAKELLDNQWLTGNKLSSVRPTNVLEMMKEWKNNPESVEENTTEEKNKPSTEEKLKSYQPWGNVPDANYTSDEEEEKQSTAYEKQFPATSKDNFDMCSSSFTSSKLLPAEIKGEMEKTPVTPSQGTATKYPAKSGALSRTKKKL
Sequence of Insulin-like growth factor 1 receptor (Homo sapiens) (P08069 31-736 limits assumed): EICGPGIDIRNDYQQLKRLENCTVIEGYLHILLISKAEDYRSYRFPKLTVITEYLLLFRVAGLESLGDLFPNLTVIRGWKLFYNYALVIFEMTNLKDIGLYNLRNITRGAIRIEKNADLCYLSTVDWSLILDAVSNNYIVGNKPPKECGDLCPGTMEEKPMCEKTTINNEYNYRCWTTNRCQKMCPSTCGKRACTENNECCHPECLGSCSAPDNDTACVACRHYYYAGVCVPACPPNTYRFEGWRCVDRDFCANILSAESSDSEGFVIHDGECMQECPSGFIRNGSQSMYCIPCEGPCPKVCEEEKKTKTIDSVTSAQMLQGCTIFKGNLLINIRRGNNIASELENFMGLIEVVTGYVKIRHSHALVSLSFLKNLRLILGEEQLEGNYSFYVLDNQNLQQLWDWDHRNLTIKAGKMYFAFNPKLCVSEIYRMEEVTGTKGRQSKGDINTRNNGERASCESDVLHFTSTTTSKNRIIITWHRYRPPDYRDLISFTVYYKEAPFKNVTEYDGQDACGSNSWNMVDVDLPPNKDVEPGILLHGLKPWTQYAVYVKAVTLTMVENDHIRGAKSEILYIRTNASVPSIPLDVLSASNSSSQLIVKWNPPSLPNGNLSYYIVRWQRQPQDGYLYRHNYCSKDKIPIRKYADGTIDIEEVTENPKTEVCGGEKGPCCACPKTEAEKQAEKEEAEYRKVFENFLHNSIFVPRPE
Sequence of Insulin-like growth factor 1 receptor (Homo sapiens) (P08069 741-1367 limits assumed): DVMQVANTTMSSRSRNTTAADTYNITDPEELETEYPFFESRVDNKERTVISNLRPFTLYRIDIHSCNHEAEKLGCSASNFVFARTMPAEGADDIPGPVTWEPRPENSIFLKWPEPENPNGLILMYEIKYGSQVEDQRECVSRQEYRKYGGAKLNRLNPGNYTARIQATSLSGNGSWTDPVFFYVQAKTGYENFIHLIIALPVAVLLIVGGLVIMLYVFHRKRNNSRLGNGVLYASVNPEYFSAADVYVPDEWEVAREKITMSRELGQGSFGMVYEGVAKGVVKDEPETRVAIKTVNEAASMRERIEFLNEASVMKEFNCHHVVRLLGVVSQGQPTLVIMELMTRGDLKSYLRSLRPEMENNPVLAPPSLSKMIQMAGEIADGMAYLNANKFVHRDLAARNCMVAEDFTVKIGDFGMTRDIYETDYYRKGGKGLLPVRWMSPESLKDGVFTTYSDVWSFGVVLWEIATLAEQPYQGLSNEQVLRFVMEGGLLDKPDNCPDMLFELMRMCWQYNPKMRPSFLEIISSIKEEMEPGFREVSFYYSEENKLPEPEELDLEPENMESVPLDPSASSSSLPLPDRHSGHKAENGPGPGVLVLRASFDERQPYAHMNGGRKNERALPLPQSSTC
Sequence of Serine/threonine-protein kinase PLK2 (Homo sapiens) (Q9NYY3 whole entry, looked up): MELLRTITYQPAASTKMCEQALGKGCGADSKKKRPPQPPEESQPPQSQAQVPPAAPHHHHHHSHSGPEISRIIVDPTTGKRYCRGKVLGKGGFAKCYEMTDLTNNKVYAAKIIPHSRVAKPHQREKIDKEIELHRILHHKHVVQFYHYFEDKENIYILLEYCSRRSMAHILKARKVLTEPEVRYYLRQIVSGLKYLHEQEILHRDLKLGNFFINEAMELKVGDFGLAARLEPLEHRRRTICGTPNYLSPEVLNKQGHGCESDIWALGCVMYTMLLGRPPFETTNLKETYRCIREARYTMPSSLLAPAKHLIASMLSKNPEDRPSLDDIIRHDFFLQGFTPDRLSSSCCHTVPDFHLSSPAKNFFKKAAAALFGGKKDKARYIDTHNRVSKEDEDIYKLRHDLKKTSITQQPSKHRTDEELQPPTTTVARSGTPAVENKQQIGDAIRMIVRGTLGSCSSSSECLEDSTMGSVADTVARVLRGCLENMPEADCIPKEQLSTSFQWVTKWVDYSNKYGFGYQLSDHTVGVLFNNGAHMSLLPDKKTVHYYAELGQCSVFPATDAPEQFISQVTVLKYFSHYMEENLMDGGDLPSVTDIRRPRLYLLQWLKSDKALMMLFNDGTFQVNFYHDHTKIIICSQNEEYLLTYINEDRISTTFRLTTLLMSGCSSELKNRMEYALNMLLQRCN

SMILES | residual activity [1] | residual activity [2] | residual activity [3] | residual activity [4] | residual activity [5] | residual activity [6] | residual activity [7] | residual activity [8] | residual activity [9] | residual activity [10] | residual activity [11] | residual activity [12] | residual activity [13] | residual activity [14] | residual activity [15] | residual activity [16] | residual activity [17] | residual activity [18] | residual activity [19] | residual activity [20]
c1cc(-c2cnn3cc(-c4ccc(OCCN5CCCCC5)cc4)cnc23)ccn1 | 82% | 85% | 59% | 57% | 13% | 82% | 64% | 13% | 78% | 30% | – | – | – | – | – | – | – | – | – | –
CCc1nc(-c2ccc(OC)cc2)[nH]c1-c1ccncc1 | 112% | 100% | 107% | – | – | – | 108% | – | – | – | 105% | 100% | 113% | 104% | 107% | – | – | – | – | –
CC(C)[C@H](CO)Nc1nc(Nc2cccc(Cl)c2)c2ncn(C(C)C)c2n1 | 101% | 86% | 60% | 73% | 20% | 32% | 90% | 66% | 95% | 93% | 89% | 53% | 102% | 48% | 12% | 82% | 26% | 98% | 49% | 82%
COc1cc2ncnc(Nc3ccc(OCc4ccccc4)cc3)c2cc1OC | 108% | 105% | 82% | 99% | 96% | 93% | 92% | 71% | 102% | 100% | 100% | 105% | 116% | 108% | 104% | 108% | 91% | 104% | 90% | 107%
N/C(=N\[N+](=O)[O-])N/N=C\c1ccc(-c2cccc([N+](=O)[O-])c2)o1 | 99% | 98% | – | – | 89% | 93% | 94% | 72% | 98% | 98% | – | – | – | – | – | 91% | 88% | – | – | 96%
